Bioassay records as filed in PubChem BioAssay.
Only some compounds are listed: those with a hit (about 0.58% of all), similar ones and a draw of the others.
CatB block = blocks human cathepsin B protease activity; purified cathepsin B, fluorogenic substrate, fluorescence; inhibition, %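 (tested at 10 µM)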; AID 453; hit rate 0.1% among 63,000; in the data active means inhibition above about 21%
CatL block = inhibitors of human cathepsin L | inhibition, %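 (tested at 10 µM)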 | P07711 | hit rate 0.17% among 58,000 | purified cathepsin L, fluorogenic substrate, fluorescence; in the data active means inhibition above about 45%
CatS block = inhibitors of human cathepsin S | hit rate 0.06% among 62,000 | P25774 | AID 501 | inhibition, %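 (tested at 5 µM per compound within 10-compound mixtures)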 | recombinant cathepsin S, AMC dipeptide fluorescence, pooled mixtures; in the data active means inhibition above about 32%, passing the limit was not always enough
Target sequence (P25774 115-331 limits assumed): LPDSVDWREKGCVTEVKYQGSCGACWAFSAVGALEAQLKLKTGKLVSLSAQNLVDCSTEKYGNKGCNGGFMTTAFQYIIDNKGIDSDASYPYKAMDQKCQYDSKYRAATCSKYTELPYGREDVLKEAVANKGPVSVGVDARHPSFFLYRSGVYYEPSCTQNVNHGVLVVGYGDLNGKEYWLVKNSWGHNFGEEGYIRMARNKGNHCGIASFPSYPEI
CatG inh = cathepsin G (human) inhibition | purified enzyme, AMC-tetrapeptide fluorescence, pooled mixtures | AID 581 | inhibition, % at 5 µM (by protocol) | hit rate 0.2% among 62,000 | P08311;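 active means inhibition above 20% in each of the two mixture wells holding the compound; inactive means inhibition of 20% or less in either well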
CatB mixtures = inhibitors of human cathepsin B in compound mixtures. inhibition, %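 (ten-compound pools at 5 µM per compound and 50 µM total)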. hit rate 0.06% among 62,000. Purified cathepsin B, AMC dipeptide fluorescence. P07858. AID 488; in the data active means inhibition above about 22%, passing the limit was not always enough
C1s block = blocks human complement C1s protease activity | purified C1s, fluorogenic AMC substrate, pooled mixtures | mean inhibition % of two 10-compound mixtures (stronger effect = higher value), % at 5 µM (by protocol) | hit rate 0.16% among 62,000 | AID 538;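 active means inhibition above 20% in each of the two 10-compound mixture wells holding the compound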
Each line names hits and unclear results; the compound was inactive in the other large screens.

COc1ccccc1-c1cc(C(=O)Nc2cccnc2)no1	CatG inh 34
CCSc1ccccc1C(=O)n1nnc2ccccc21	CatB block 32, CatG inh 35, CatB mixtures 30, C1s block 39
COc1ccc(OC)c(S(=O)(=O)N2CCC(C(=O)NCCc3ccc(OC)c(OC)c3)CC2)c1	none
O=C(Cn1nc(Cc2cccnc2)c2ccccc2c1=O)N1CCN(C(=O)c2ccco2)CC1	none (no result: CatL block)
Cc1occc1-c1nnc(SCC(=O)N2CCN(c3ccccc3F)CC2)n1C	none
Cc1ccc(CNc2nc3ccccc3s2)s1	none
Cc1occc1C(=O)n1nnc2ccccc21	none
CCOc1nc(C#N)nc(N2CCCCC2)n1	CatL block 59, CatS block 37
Cc1ccsc1/C=c1\sc2ncnn2c1=O	CatG inh 43
Cc1cc(NS(=O)(=O)c2ccc(NC(=O)COc3ccccc3C(C)C)cc2)no1	C1s block 25
COc1ccc(NC(=O)c2cc(-c3ccccc3OC)on2)cc1	none
Nc1ccc2ncccc2c1N	CatL block 79 (no result: CatS block, CatG inh, CatB mixtures, C1s block)
O=c1/c(=C/c2cccc3ccccc23)sc2ncnn12	none
